Results on 40 molecules are retold here after PubChem BioAssay (EPA / NIEHS).

The source made the active and inactive calls. Rule for the calls: active = hit-call score of the fitted dose curve at least 0.9, where 1 is the maximum; inactive = score below 0.9.

This assay is described as follows: ATG_GRE_CIS: Attagene CIS-FACTORIAL HepG2 Assay for human Glucocorticoid Response Elements (GRE) (AID 2282947). Particulars: HepG2 GRE cis-reporter, Attagene multiplex mRNA; actives raise or lower the signal. The procedure: ATG_CIS is a cell-based, multiplexed-readout assay that uses HepG2, a human liver cell line, with measurements taken at 24 hours after chemical dosing in a 24-well plate.ATG_GRE_CIS is one of 52 assay component(s) measured or calculated from the ATG_CIS assay. It is designed to make measurements of mRNA induction, a form of inducible reporter, as detected with fluorescence intensity signals by Reverse transcription polymerase chain reaction (RT-PCR) and Capillary electrophoresis technology.Data from the assay component ATG_GRE_CIS was analyzed into 1 assay endpoint. This assay endpoint, ATG_GRE_CIS, was analyzed with bidirectional fitting relative to DMSO as the negative control and baseline of activity. Using a type of inducible reporter, measures of mRNA for gain or loss-of-signal activity can be used to understand the reporter gene at the transcription factor-level as they relate to the gene NR3C1. Furthermore, this assay endpoint can be referred to as a primary readout, because this assay has produced multiple assay endpoints where this one serves a reporter gene function. To generalize the intended target to other relatable targets, this assay endpoint is annotated to the nuclear receptor intended target family, where the subfamily is steroidal.
Human liver HepG2 cells are transiently transfected with multiple reporter transcription units (MRTUs) in 6-well plates using FuGene 6 reagent (Roche; 3 ml FuGene/1 mg DNA). The MRTU constructs are regulated by a cis-regulating element (promoter). […] A major difference between the CIS and TRANS system is that in CIS activities of endogenous TFs are measured, whereas the TRANS assay evaluates changes in activities of exogenous, chimeric NR-Gal4 proteins. […] At the end of 24 hour incubation, total RNA was isolated using TriZol reagent (Invitrogen). The isolated RNA is then reverse-transcribed using oligo(dT) primer and Mo-MLV reverse transcriptase (Invitrogen) with DNAse I (Ambion) treatment for 30 min. The one-tenth of the produced cDNA was amplified by PCR using Taq DNA polymerase (Invitrogen) and two reporter sequence-specific primers. The PCR products were fluorescently labeled by primer extension with 6-arboxyfluorescein (6-FAM) 5'-labeled reporter sequence-specific primer (2 min at 95 C, 20 s at 68 C and 10 min at 72 C) and these products were digested with 5U of HpaI (New England Biolabs) for 2h at 37 C. The fragments were purified using Qiaquick PCR columns (Qiagen), analyzed on an ABI 3130xL genetic analyzer (Applied Biosystems) with peak positions identified by using a set of X-rhodamine (ROX)-labeled MapMarker1000 molecular weight standards (BioVentures). The raw capillary electrophoresis data was processed using Attagraph software (Attagene).
Turning to `CC(=O)CC(=O)Nc1ccc(C)cc1C`, the molecule was classed as inactive.
On the same count and under the same terms, the result for `CCOC(=O)CC(C)O` (stereo not given) reads “inactive”.
In general, AC50 refers to the concentration at which the activity in the assay is half-maximal. On to `CCCCN(CCCC)C(=O)N(CCCC)CCCC`, for which the AC50 was 48.3 µM (active).
Consider `O=C1c2ccccc2C(=O)c2c(O)ccc(O)c21`, for which the call was inactive.
As for `CCNCCO`, the result was inactive.
Consider `O=C1OC2(c3ccccc31)c1ccc(O)c(Br)c1Oc1c2ccc(O)c1Br`, for which the outcome was inactive.
Consider `Cc1ccc(-c2ccccc2)cc1`, for which the molecule was classed as inactive.
Regarding `C/C=C(\C)C(=O)OCCc1ccccc1`, the result was inactive.
Regarding `O=C1OC(=O)c2c(Br)c(Br)c(Br)c(Br)c21`, the outcome was inactive.
Take `CCCCC(CC)COC(C)=O` (stereo not given): the outcome was inactive.
Consider `COc1ccc(CCO)cc1`, for which the AC50 is 183 µM (active).
For `CCCC(=O)c1ccccc1`, the molecule was called inactive.
With `CCCCCCCCCC(C)C=O` (stereo not given), the result was inactive.
As for `CC(=O)CC(=O)Nc1ccccc1`, the result was inactive.
For the molecule `Cc1ccc(OC(=O)c2ccccc2O)cc1`, the result was inactive.
With `CN(C)c1cccc(O)c1`, the call was inactive.
On to `Nc1ccc(N)c2c1C(=O)c1ccccc1C2=O`, for which the outcome was inactive.
With `Cc1cc(C)nc(NS(=O)(=O)c2ccc(N)cc2)n1`, the molecule was classed as inactive.
Regarding `CC1(C)O[C@@H]2C[C@H]3[C@@H]4CCC5=CC(=O)C=C[C@]5(C)[C@@]4(F)[C@@H](O)C[C@]3(C)[C@]2(C(=O)CO)O1`, the AC50 is 0.419 µM (active).
`O=Cc1ccccc1S(=O)(=O)O`: the call was inactive.
On to `CCOc1ccc(NC(=O)CC(C)=O)cc1`, for which the molecule was called inactive.
As to `CCCCCCC(C)Nc1ccc(Nc2ccccc2)cc1` (stereo not given), the call was inactive.
For `CCCCSCCCC`, the molecule was called inactive.
Regarding `COC(=O)c1cccnc1`, the result was inactive.
Regarding `O=c1[nH]c(=O)c2cn[nH]c2[nH]1`, the call was inactive.
As for `Nc1ccccc1[N+](=O)[O-]`, the result was inactive.
Turning to `CN(C)C(=O)Nc1ccc(Oc2ccc(Cl)cc2)cc1`, the result was inactive.
For `CC(C)OCCO`, the result was inactive.
With `O=C(O)c1ccc(O)cc1`, the molecule was classed as inactive.
As for `Cc1ccc(S(=O)(=O)Oc2ccc(N=Nc3ccc(-c4ccc(N=Nc5c(O)ccc6cc(S(=O)(=O)O)cc(S(=O)(=O)O)c56)c(C)c4)cc3C)cc2)cc1`, the molecule was classed as inactive.
For the molecule `Cc1ccc(C)o1`, the call was inactive.
Same read-out and setting: then `CCOC(=O)c1ccc(N)cc1`, with “inactive”.
Take `Cc1ncc[nH]1`: the molecule was classed as inactive.
Consider `CCCCCCCCCCCC(=O)OC[C@@H](O)[C@H]1OC[C@H](O)[C@H]1O`, for which the result was inactive.
Consider `C=CC(C)C#N` (stereo not given), for which the call was inactive.
Turning to `CC(C)=CCCC(C)CC(=O)O` (stereo not given), the call was inactive.
As for `Cc1ccc(S(N)(=O)=O)cc1`, the molecule was classed as inactive.
`CC(=O)O[C@@H]1CC2CCC1(C)C2(C)C` (stereo not given in full): the result was inactive.
As for `CC(C)(C)CC(C)(C)c1ccc(OCCOCC[N+](C)(C)Cc2ccccc2)cc1`, the outcome was inactive.
As for `C[C@H]1C[C@@H](O)CC(C)(C)C1`, the molecule was called inactive.
